# Source: PubChem BioAssay
# Abeta rescue = qHTS for compounds that reverse cellular toxicity of Amyloid beta (A-beta) peptide in yeast: Primary Screen. yeast expressing A-beta42, growth rescue, OD600, 48 h; response scale: 0% DMSO, 100% iron-clioquinol control. Potency, µM (top dose mostly 46.1 µM), most hits filed as activators. 0.063% of 410,000 active; also: nearly all actives have a fitted effect of over 55% in size
#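 Yeast A-beta toxicity model in growth medium with pinned compounds, 48 h at 30 C; growth read as absorbance at 600 nm. Normalized to FeCl3/clioquinol equimolar mix (positive) and DMSO (negative).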
# TDP43 rescue = qHTS of TDP-43 Inhibitors. AID 652104, 2013. TDP-43 expressing yeast growth rescue, BacTiter-Glo, 24 h. 1.8% of 410,000 active. Potency, µM (titrated, usually from 46.1 µM), for the others: at the highest dose growth rescue (activation), hits mostly activators; also: % of control where 0% means no effect; nearly all actives have a fitted effect of over 50% in size
#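 Growth rescue of TDP-43-toxic yeast measured as ATP luminescence (BacTiter-Glo). Cells grown to mid-log in raffinose, induced in galactose at OD600=0.02, exposed to compound 24 hr at 30 deg C.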
# PTAP TSG101 blk = qHTS Assay for Iinhibitors of HIV-1 Budding by Blocking the Interaction of PTAP/TSG101. Tumor susceptibility gene 101 protein (Homo sapiens), Q99816. Fluorescence polarization, FITC-PTAP peptide / Tsg101 binding. Potency, µM (top dose mostly 115 µM), for inactives: top-dose activity change, negative = inhibition, most hits filed as inhibitors. 340,000 tested, under 10 active; active = well fitted inhibition curve with a large enough effect in the main read-out, with a control signal flat, not every such curve was filed as active; inconclusive = small, poorly fitted or top-dose-only effect, or effect the other way, or a change in a side signal; inactive = no such curve, though single readings can be large or run the other way; also: % of control where 0% means no effect
# Target sequence (Q99816 whole entry, looked up): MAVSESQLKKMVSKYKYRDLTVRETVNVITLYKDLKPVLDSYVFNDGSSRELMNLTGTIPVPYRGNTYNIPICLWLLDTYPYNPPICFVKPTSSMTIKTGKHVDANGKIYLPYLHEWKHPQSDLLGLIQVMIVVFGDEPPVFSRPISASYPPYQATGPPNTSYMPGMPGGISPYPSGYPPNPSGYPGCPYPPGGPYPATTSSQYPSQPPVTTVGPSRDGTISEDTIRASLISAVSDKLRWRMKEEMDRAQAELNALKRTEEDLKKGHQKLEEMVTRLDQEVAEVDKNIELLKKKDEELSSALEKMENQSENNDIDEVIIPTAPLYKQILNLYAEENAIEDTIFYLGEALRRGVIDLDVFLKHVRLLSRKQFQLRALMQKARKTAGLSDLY
#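 Steps: Tsg101 binding domain dispensed (10 uM final), compounds pinned in DMSO, FITC-labeled PTAP-motif peptide added (50 nM final); after 20 min binding at room temperature, polarization measured.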
# aSyn rescue = qHTS of alpha-syn Inhibitors; Yeast expressing alpha-synuclein, growth rescue, BacTiter-Glo, 24 h; 0.14% of 370,000 active; Potency, µM (series often up to 46.1 µM), for the others: at the highest dose growth rescue (activation), most hits filed as activators; also: % of control where 0% means no effect; nearly all actives have a fitted effect of over 65% in size
#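 Rescue of yeast growth: cells expressing toxic alpha-synuclein, induced in galactose at OD600 0.02, incubated with compound 24 h at 30 C. ATP luminescence quantified growth; inhibitors of toxicity appear as activators.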
# FUS yeast rescue = qHTS for Suppressors of FUS Proteinopathy: Primary screen using FUS-linked yeast assay. S. cerevisiae FUS-expressing, growth rescue, OD600, 24 h. Potency, µM (series often up to 76.6 µM), most hits filed as activators. 0.24% of 390,000 active. AID 1347120, 2019;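 also: plate controls were DMSO vehicle for no effect and reference control for full effect; nearly all actives have a fitted effect of over 55% in size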
#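 Absorbance at 600 nm, taken 24hr after compound addition, measured rescue of FUS-yeast growth at 30C. Induction used 2% galactose with seeding at OD 0.005. Controls: CP55940 from 92uM final, DMSO only.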
# Active calls of the source: *; i = inactive; ? = inconclusive; · = not tested or not shown; [ ] = dose if it differs, or a comment. Most compounds without a hit are left out; they make up all but 2.1% or so of the library. Unless noted, calls follow the shape of the dose curve; as a rule, active = well fitted curve in the direction sought with a large enough effect; inconclusive = small, poorly fitted or top-dose-only effect, or another doubt; inactive = no such curve, though single readings can be large; an effect the other way counts as inactive or inconclusive. Potency is read from the fitted curve at half-maximal effect.
SMILES,Abeta rescue,TDP43 rescue,PTAP TSG101 blk,aSyn rescue,FUS yeast rescue
Cc1oc(-c2ccccc2F)nc1CSCC(=O)NCc1ccccc1,i,0%,·,·,i
COc1cc(NC(=O)CN2Cc3ccccc3C2=O)cc(OC)c1OC,i,16%,·,·,i
CC1=CCC2C(=O)N(c3cccc(C(=O)Nc4ccc(Cl)cc4)c3)C(=O)C2C1 (configuration not stated),14µM*,?,-1%,27%,i
CCOC(=O)c1ccccc1NC(=S)N1CCC(C)CC1,i,11µM*,1%,1%,i
CCOC(=O)C1CCCc2c1[nH]c1ccc(Cl)cc21 (configuration not stated),?,13µM*,-2%,1%,i
COc1ccc(OC)c(C2C(C(=O)N3CCCCC3)=C(C)Nc3nc4ccccc4n32)c1 (configuration not stated),i,-1%,·,·,i
COc1ccc(OC(=O)c2ccncc2)cc1,i,27%,-2%,6%,i
O=C(Nc1ccc(Cl)cc1)N1CCC(c2nc(-c3cccs3)no2)CC1,i,?,0%,11%,?
CCC[C@H]1[C@@H](N(C)CC2CCCCC2)CC[C@@]23CCCN2C(=O)CCC[C@@H]13,·,·,·,·,i
C[C@@H]1CN([C@H](C)CO)C(=O)c2cc(Br)cnc2O[C@@H]1CN(C)C(=O)NC1CCCC1,i,-2%,·,2%,i
COCc1cc(C)nc2oc(C(=O)c3ccccc3)c(N)c12,i,13µM*,-2%,25%,i
COc1ccc(C)cc1NC(=O)C1CCN(S(=O)(=O)c2ccc3[nH]c(=O)oc3c2)CC1,i,12%,·,·,i
COc1ccccc1NC(=O)COC(=O)c1c(C)nn(-c2ccccc2)c1C,i,18µM*,1%,-2%,i
COc1ccccc1-c1cc(C(F)(F)F)nc(S(=O)(=O)CCCC(=O)Nc2ccccc2F)n1,i,-7%,·,·,i
CSc1nn(Cc2ccc(Cl)cc2)c(N(C(C)=O)C(C)=O)c1S(=O)(=O)c1ccccc1,i,?,·,·,i
Fc1ccccc1Nc1ncnc2c1nnn2Cc1ccccc1,?,11µM*,-3%,0%,i
COc1ccccc1OCCSc1nc2ccccc2n1CCC(=O)O,i,6%,-3%,0%,i
O=C(Nc1nnc(-c2ccco2)o1)c1ccc(Cl)cc1,?,?,0%,11µM*,i
COc1ccc(NS(=O)(=O)c2ccc(SC)cc2)cc1,i,12%,-4%,-10%,10µM*
COc1ccccc1C(=O)OCC(=O)Nc1ccc(N2CCCCC2)cc1,·,·,·,-1%,·
COC(=O)c1ccccc1NC(=O)CCS(=O)(=O)c1nc(-c2ccc3c(c2)OCO3)cc(C(F)(F)F)n1,i,0%,·,·,i
COc1cc(CNc2ncnc3c2ncn3[C@H]2CN(Cc3cccc4ccccc34)C[C@@H](CO)O2)cc(OC)c1OC,i,1%,·,3%,28µM*
COc1cccc(NC(=O)Cn2c(=O)n(-c3ccc(CC(=O)NCC4CCCO4)cc3)c(=O)c3ccccc32)c1 (configuration not stated),i,17%,·,·,i
O=S(=O)(c1ccc(Cl)cc1)N1CCN=C1SCc1cccc(Cl)c1,i,5%,-5%,?,·
C=C1C(=O)[C@]23C[C@H]1CC[C@H]2[C@]1(C)[C@@H](OC(C)=O)CC[C@@](C)(C(=O)O)[C@H]1C[C@@H]3O,i,11µM*,·,?,i
SMILES,Abeta rescue,TDP43 rescue,PTAP TSG101 blk,aSyn rescue,FUS yeast rescue
O=C(NC(=S)N1CCN(c2ccc(C(F)(F)F)cc2[N+](=O)[O-])CC1)c1cccs1,i,20µM*,-4%,-3%,·
Cc1ccc(NC(=O)OC2CC3CC2[C@H]2CCCCN2[C@H]3C)cc1 (some centres not stated),·,·,·,·,i
COc1ccc([N+](=O)[O-])cc1NC(=O)C(C)OC(=O)/C=C/c1ccco1 (configuration not stated),i,25µM*,-2%,-10%,·
CN(CC1COc2ccccc2O1)C(=O)CCNS(=O)(=O)c1ccc(F)c(Cl)c1 (configuration not stated),?,22µM*,·,2%,i
Cn1c(=O)c2[nH]c(SCC(=O)NCCc3cccc(F)c3)nc2n(C)c1=O,·,·,·,·,i
O=C(CSc1nc2ncccc2o1)Nc1ccc(Cl)cc1F,i,0%,·,·,i
Nc1ccn(C2OC(CCl)C(O)C2O)c(=O)n1 (configuration not stated),i,25%,·,0%,i
Cc1nn(-c2ccccc2)c2sc(C(=O)Nc3cccc(Br)c3)cc12,i,?,·,·,i
Cc1ccc(S(=O)(=O)Cc2ccc(C(=O)N3CCN(c4cccc(Cl)c4)CC3)o2)cc1,i,?,·,·,?
O=C(CSc1nc(Cc2ccccc2)nc2ccccc12)c1ccc2c(c1)OCCO2,i,-16%,-3%,0%,i
O=C(O)CCC(=O)NNC(=O)CCC1CCCCC1,i,0%,0%,-4%,i
COc1cc(/C=C/C(=O)c2c(O)ccc3c(C)cc(=O)oc23)ccc1O,i,?,-1%,5µM*,i
O=c1c2c3c(sc2nc(NCCO)n1Cc1ccco1)CCCCC3,i,-4%[0.397 µM],-1%,8%,i
CCc1ccc(OCC(=O)NCCc2ccc3c(c2)OCCO3)cc1,i,32µM*,-1%,8%,i
Cc1sc2nc(-c3ccccn3)[nH]c(=O)c2c1-c1ccccc1,i,18µM*,-4%,?,i
Cc1nc2ccccn2c1C(=O)CSc1ccc(Cl)cc1Cl,i,?,-9%,6%,i
COc1ccc(OC)c(N(CC(=O)N2CCN(c3cc(Cl)ccc3C)CC2)S(C)(=O)=O)c1,i,-20%,-6%,2%,28µM*
CCOc1ccc(CCNC(=O)c2ccccn2)cc1OCC,·,·,·,·,i
CCOc1ccccc1NC(=O)Cc1coc2ccc(C)cc12,?,·,-1%,13µM*,i
O=C(Nc1nnc(-c2ccc3c(c2)CCCC3)o1)C1COc2ccccc2O1 (configuration not stated),?,18µM*,3%,6.3µM*,i
